Measured values reported in PubChem BioAssay (NCI).
Compounds without any hit were thinned out: in the full panel of roughly 79,000, 15% have a hit. The source made the active and inactive calls. Cut-off read from the data, not from the text of the source: active = growth inhibition above about 70%; inactive = the rest.

Experiment: NCI Yeast Anticancer Drug Screen. Data for the mec2-1 strain (AID 157)
Details: S. cerevisiae mec2-1 strain, at 50.0 µM (retest, dose inferred, filed as 5.0), stronger effect = higher value
Summary of the method: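 Each compound was tested on mec2-1 yeast, a strain altered in DNA damage repair or cell cycle control. Growth inhibition is reported relative to vehicle.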

Row | Compound | growth inhibition
1 | C1=NC2c3ccccc3Cc3cccc1c32 (stereo not drawn) | 97% (active)
2 | COc1ccc2c(c1)CN([C@@H](C)[C@H]1CC[C@H]3[C@@H]4CC[C@H]5C[C@@H](O)CC[C@]5(C)[C@H]4CC[C@]13C)CO2 | 99% (active)
3 | Cc1c(N)nc(C(CC(N)=O)NCC(N)C(N)=O)nc1C(=O)NC(C(=O)NC(C)C(O)C(C)C(=O)NC(C(=O)NCCc1nc(-c2nc(C(=O)NCCCNCCCc3ccccn3)cs2)cs1)C(C)O)C(OC1OC(CO)C(O)C(O)C1OC1OC(CO)C(O)C(OC(N)=O)C1O)c1cnc[nH]1 (stereo not drawn) | 99% (active)
4 | COc1cc2c(cc1O)-c1c(cnn1-c1ccccc1)CCC2 | 93% (active)
5 | CN(C)CC(CN(C)C)C(=O)c1ccc(Oc2ccc(Cl)cc2)cc1 | 99% (active)
6 | N#CCCN(CCC#N)Cc1c(O)c(O)c(CN(CCC#N)CCC#N)c2ccccc12 | 41% (inactive)
7 | Cc1cc2c(c([N+](=O)[O-])c1C)C(=O)C(Br)=C(N)C2=O | 99% (active)
8 | O=C(O)CSC(=S)N1CCCC1 | 3% (inactive)
9 | CNC1=C2NC(=O)/C(C)=C\C=C\C(C)C(O)C(C)C(O)C(C)C(OC(C)=O)C(C)C(OC)/C=C/OC3(C)Oc4c(C)c(O)c(c(c4C3=O)C1=O)C2=O (stereo not drawn) | 61% (inactive)
10 | O=c1c(Cl)nsnc1Cl | 100% (active)
11 | CC(NC(=O)OCc1ccccc1)C(=O)NNc1ccccc1Cl (stereo not drawn) | 99% (active)
12 | O=C(OCc1ccccc1CN1CCOCC1)c1cccc(Br)c1 | 3% (inactive)
13 | OC(COc1ccc(Cl)cc1)COc1ccc(Cl)cc1 | 91% (active)
14 | Cc1c(-c2ccc(C(=N)N)cc2)oc(-c2ccc(C(=N)N)cc2)c1C | 98% (active)
15 | COC(=O)[C@@]12OC[C@]34[C@H]([C@@H](O)[C@@H]1O)[C@@]1(C)CC(=O)C(O)=C(C)[C@@H]1C[C@H]3OC(=O)[C@H](OC(=O)C(Cc1ccccc1)NC(=O)OC(C)(C)C)[C@@H]24 (stereo partly drawn) | 68% (inactive)
16 | CCCCCCCCCCCCCCCC(=O)NCC[N+](C)(CC)CC | -11% (inactive)
17 | Oc1ccc(CCCCCc2ccc(O)cc2)cc1 | 100% (active)
18 | NN(Cc1ccccc1)c1ccccc1 | 87% (active)
19 | CCOC(=O)c1[nH]cc(C)c1-c1ccc2c(-c3ccccc3)nc3ccccc3n12 | 61% (inactive)
20 | COC(=O)c1cn(NS(=O)(=O)c2ccc(OC)cc2)cc1C(=O)OC | 4% (inactive)

Row | Compound | growth inhibition
21 | CN(C)c1cc2c(cc1[N+](=O)[O-])-c1ccccc1C2O (stereo not drawn) | 28% (inactive)
22 | CN(C)CCOc1cc2c(c3ccccc13)-c1ccccc1C2O (stereo not drawn) | 45% (inactive)
23 | BrC(Br)([P+](c1ccccc1)(c1ccccc1)c1ccccc1)[P+](c1ccccc1)(c1ccccc1)c1ccccc1 | 41% (inactive)
24 | CCOCCNc1ncnc2c1cnn2C | -3% (inactive)
25 | C[C@H](CCC1=NCCN1)[C@H]1CC[C@H]2[C@@H]3CC[C@@H]4C[C@H](O)CC[C@]4(C)[C@H]3C[C@H](O)[C@]12C | 76% (active)
26 | CCOC(=O)C1=C(c2ccccc2)N(C)c2ccccc2S1 | 92% (active)
27 | C(=P(c1ccccc1)(c1ccccc1)c1ccccc1)[P+](c1ccccc1)(c1ccccc1)c1ccccc1.[Br][Cu][Br] | 99% (active)
28 | COc1ccc(N(C)Sc2ccccc2)cc1 | 65% (inactive)
29 | COc1ccc(Cc2c(-c3ccc(C)cc3)n[nH]c(=O)c2C2C(=O)N(c3ccccc3)N=C2c2ccccc2)cc1 (stereo not drawn) | 96% (active)
30 | N#CSC#CCCC#CSC#N | 55% (inactive)
31 | c1ccc2c(c1)OCC(CNCCNCC1COc3ccccc3O1)O2 (stereo not drawn) | 79% (active)
32 | CC(C)(C)OC(=O)N[C@H]1CC2(C=C(Cl)C(=O)C(Cl)=C2)OC1=O | 72% (active)
33 | c1ccc([P+](c2ccccc2)(c2ccccc2)C2CCCC2)cc1 | 15% (inactive)
34 | COc1ccc2nc(-c3ccc(Cl)cc3)[nH]c2c1 | 91% (active)
35 | CC[C@H](CC[C@@H](C)C1CC[C@H]2[C@@H]3CCC4=CC(=O)CC[C@]4(C)[C@H]3CC[C@]12C)C(C)C (stereo partly drawn) | 65% (inactive)
36 | CCOC(=O)N/N=C/c1ccc(N(C)CCC#N)cc1 | 12% (inactive)
37 | CC(Br)C(=O)c1ccc2cc(Cl)c3ccccc3c2c1 (stereo not drawn) | 99% (active)
38 | Cc1ccc(-n2cc(-c3ccc(Cl)cc3)c3c(NN)ncnc32)cc1 | 65% (inactive)
39 | O=C1c2ccccc2C(=O)c2c1ccc(C(=O)O)c2-c1ccc2ccccc2c1 | 98% (active)

Same assay, conditions: S. cerevisiae mec2-1 strain, at 50.0 µM, stronger effect = higher value

Row | Compound | growth inhibition
40 | C1=NC2c3ccccc3Cc3cccc1c32 (stereo not drawn) | 95.8% (active)
41 | COc1ccc2c(c1)CN([C@@H](C)[C@H]1CC[C@H]3[C@@H]4CC[C@H]5C[C@@H](O)CC[C@]5(C)[C@H]4CC[C@]13C)CO2 | 99.3% (active)
42 | Cc1c(N)nc(C(CC(N)=O)NCC(N)C(N)=O)nc1C(=O)NC(C(=O)NC(C)C(O)C(C)C(=O)NC(C(=O)NCCc1nc(-c2nc(C(=O)NCCCNCCCc3ccccn3)cs2)cs1)C(C)O)C(OC1OC(CO)C(O)C(O)C1OC1OC(CO)C(O)C(OC(N)=O)C1O)c1cnc[nH]1 (stereo not drawn) | 93.4% (active)
43 | COc1cc2c(cc1O)-c1c(cnn1-c1ccccc1)CCC2 | 96% (active)
44 | CN(C)CC(CN(C)C)C(=O)c1ccc(Oc2ccc(Cl)cc2)cc1 | 52.3% (inactive)
45 | N#CCCN(CCC#N)Cc1c(O)c(O)c(CN(CCC#N)CCC#N)c2ccccc12 | 48% (inactive)
46 | Cc1cc2c(c([N+](=O)[O-])c1C)C(=O)C(Br)=C(N)C2=O | 97.8% (active)
47 | O=C(O)CSC(=S)N1CCCC1 | -5.3% (inactive)
48 | CNC1=C2NC(=O)/C(C)=C\C=C\C(C)C(O)C(C)C(O)C(C)C(OC(C)=O)C(C)C(OC)/C=C/OC3(C)Oc4c(C)c(O)c(c(c4C3=O)C1=O)C2=O (stereo not drawn) | 52.8% (inactive)
49 | O=c1c(Cl)nsnc1Cl | 99.7% (active)
50 | CC(NC(=O)OCc1ccccc1)C(=O)NNc1ccccc1Cl (stereo not drawn) | 96.8% (active)
51 | O=C(OCc1ccccc1CN1CCOCC1)c1cccc(Br)c1 | 9.4% (inactive)
52 | OC(COc1ccc(Cl)cc1)COc1ccc(Cl)cc1 | 99.4% (active)
53 | Cc1c(-c2ccc(C(=N)N)cc2)oc(-c2ccc(C(=N)N)cc2)c1C | 90% (active)
54 | COC(=O)[C@@]12OC[C@]34[C@H]([C@@H](O)[C@@H]1O)[C@@]1(C)CC(=O)C(O)=C(C)[C@@H]1C[C@H]3OC(=O)[C@H](OC(=O)C(Cc1ccccc1)NC(=O)OC(C)(C)C)[C@@H]24 (stereo partly drawn) | 79.2% (active)
55 | CCCCCCCCCCCCCCCC(=O)NCC[N+](C)(CC)CC | 27.4% (inactive)
56 | Oc1ccc(CCCCCc2ccc(O)cc2)cc1 | 99.6% (active)
57 | NN(Cc1ccccc1)c1ccccc1 | 91.7% (active)
58 | CCOC(=O)c1[nH]cc(C)c1-c1ccc2c(-c3ccccc3)nc3ccccc3n12 | 64.2% (inactive)
59 | COC(=O)c1cn(NS(=O)(=O)c2ccc(OC)cc2)cc1C(=O)OC | 6.65% (inactive)

Row | Compound | growth inhibition
60 | CN(C)c1cc2c(cc1[N+](=O)[O-])-c1ccccc1C2O (stereo not drawn) | 29.9% (inactive)
61 | CN(C)CCOc1cc2c(c3ccccc13)-c1ccccc1C2O (stereo not drawn) | 26.8% (inactive)
62 | BrC(Br)([P+](c1ccccc1)(c1ccccc1)c1ccccc1)[P+](c1ccccc1)(c1ccccc1)c1ccccc1 | 23.6% (inactive)
63 | CCOCCNc1ncnc2c1cnn2C | -18.4% (inactive)
64 | C[C@H](CCC1=NCCN1)[C@H]1CC[C@H]2[C@@H]3CC[C@@H]4C[C@H](O)CC[C@]4(C)[C@H]3C[C@H](O)[C@]12C | 93.1% (active)
65 | CCOC(=O)C1=C(c2ccccc2)N(C)c2ccccc2S1 | 80.7% (active)
66 | C(=P(c1ccccc1)(c1ccccc1)c1ccccc1)[P+](c1ccccc1)(c1ccccc1)c1ccccc1.[Br][Cu][Br] | 99.5% (active)
67 | COc1ccc(N(C)Sc2ccccc2)cc1 | 49.1% (inactive)
68 | COc1ccc(Cc2c(-c3ccc(C)cc3)n[nH]c(=O)c2C2C(=O)N(c3ccccc3)N=C2c2ccccc2)cc1 (stereo not drawn) | 95.3% (active)
69 | N#CSC#CCCC#CSC#N | 93.9% (active)
70 | c1ccc2c(c1)OCC(CNCCNCC1COc3ccccc3O1)O2 (stereo not drawn) | 57.9% (inactive)
71 | CC(C)(C)OC(=O)N[C@H]1CC2(C=C(Cl)C(=O)C(Cl)=C2)OC1=O | 80.8% (active)
72 | c1ccc([P+](c2ccccc2)(c2ccccc2)C2CCCC2)cc1 | 97.5% (active)
73 | COc1ccc2nc(-c3ccc(Cl)cc3)[nH]c2c1 | 74.9% (active)
74 | CC[C@H](CC[C@@H](C)C1CC[C@H]2[C@@H]3CCC4=CC(=O)CC[C@]4(C)[C@H]3CC[C@]12C)C(C)C (stereo partly drawn) | 35.7% (inactive)
75 | CCOC(=O)N/N=C/c1ccc(N(C)CCC#N)cc1 | -26.9% (inactive)
76 | CC(Br)C(=O)c1ccc2cc(Cl)c3ccccc3c2c1 (stereo not drawn) | 31.4% (inactive)
77 | Cc1ccc(-n2cc(-c3ccc(Cl)cc3)c3c(NN)ncnc32)cc1 | 87.6% (active)
78 | O=C1c2ccccc2C(=O)c2c1ccc(C(=O)O)c2-c1ccc2ccccc2c1 | 97.8% (active)
